# Results: PubChem BioAssay (NCI)
# About 83,000 compounds went through this panel and 20% of them were active in at least one assay; those are over-represented in the sample as a whole.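 In brief: 96-well plates, 48 h treatment, single concentration, percent growth endpoint.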 Active and inactive are the calls of the source.
# System: NCI-H460 lung
# Test: NCI-60 one-dose screen, 48 h (100 = growth as untreated, 0 = no growth, -100 = all killed)
# Settings: 10 µM unless noted
# Experimental: Growth inhibition of the NCI-H460 human Non-Small Cell Lung tumor cell line is measured as a screen for anti-cancer activity. Cells are grown in 96 well plates and exposed to the test compound for 48 hours. Compounds are tested at a single concentration, which is 10^-5 M for most compounds. The reported endpoint is percent growth (GI% or GIPRCNT), where numbers from 0 - 100% represent growth inhibition, and numbers from -100% - 0 represent cell death. For example, a value of 40 represents 60% growth inhibition. A value of 0 means no net growth occurred over the course of the experiment. A value of -40 indicates 40% of cells at the beginning of the experiment died by the end of the experiment. A value of -100 means all cells are dead at the end of the experiment.
# NCI-60 Human Tumor Cell Lines Screen was performed using the standard one-dose NCI protocol, which is described in more detail at https://dtp.cancer.gov/discovery_development/nci-60/default.htm.
# Compounds with GIPRCNT values below 10 were considered active. Activity score was based on GIPRCNT using the following formula: […]
# Score is 0 for GIPRCNT values of 100 or above, 50 for GIPRCNT values of 0, and 100 for GIPRCNT values of -100.
row,SMILES,growth
1,CCN(CC)CCOc1ccc(Cl)c(C)c1,106% (inactive)
2,C=COC(=O)CCCCCCCCC,106% (inactive)
3,O=c1cc(Cc2ccc([N+](=O)[O-])cc2)[nH]c(=O)[nH]1,109% (inactive)
4,O=c1ccn(-c2ncnc3nc[nH]c23)cc1,113% (inactive)
5,COc1cc2c(cc1O)CCN1C[C@@H](CC(C)C)[C@@H](O)C[C@@H]21,116% (inactive)
6,COc1ccc2[nH]c(=O)c(/C=N/Nc3nc(-c4ccccc4)cs3)c(O)c2c1,46.6% (inactive)
7,COc1ccc(Cn2cc3c(c2-c2cc(OC)c(OC)c(OC)c2)CCc2cnoc2-3)cc1,4.4% (active)
8,O=C1NN(C(=O)c2ccc(Cl)cc2)C(c2ccccc2)=N/C1=C\c1ccc(F)cc1,94.6% (inactive)
9,CCN(CC)CCC(CNc1ccnc2cc(Cl)ccc12)c1ccc(Cl)cc1 (stereo not given),-12.4% (active)
10,NC1=C(/C(N)=N/O)C(c2ccccc2)c2ccc3ccccc3c2O1 (stereo not given),1.37% (active)
11,Clc1ccc2c(NC3CCC(NC4CCCCC4)CC3)ccnc2c1 (stereo not given),77.5% (inactive)
12,O=C(Nc1cccc(-n2cc(-c3ccncc3)c(-c3ccc(Cl)c(O)c3)n2)c1)Nc1ccc(Cl)c(C(F)(F)F)c1,-43.7% (active)
13,C=C1C(=O)O[C@H]2[C@H]1CC/C(Cn1cc(CNC(=O)/C=C/c3c[nH]c4ccccc34)nn1)=C\CC[C@@]1(C)O[C@@H]21,98.1% (inactive)
14,O=S(=O)(CC(O)(c1ccccc1)c1ccccc1)CC(O)(c1ccccc1)c1ccccc1,77.6% (inactive)
15,C=CCn1cc(-c2nc3ccccc3s2)c2cc(-c3ccc4c5c(cccc35)C(=O)N(CCN3CCNCC3)C4=O)ccc21,89% (inactive)
16,COc1cc(C2NN=C3c4ccccc4CCC32)cc(OC)c1OC (stereo not given),91.3% (inactive)
17,CCOC(=O)c1c(/N=C2\SC(=O)/C(=C\C(=O)OC)N2NC)sc2c1CCN(C(=O)OCC)C2,101% (inactive)
18,COc1cc(C2C3=C(COC3=O)Nc3cc4c(cc32)CCC4)cc2c1OCO2 (stereo not given),7.05% (active)
19,CC(C)(C)n1cc(-c2ccnc(NCCCNS(=O)(=O)c3cccc(F)c3)c2)c(-c2cccc(O)c2)n1,19.6% (inactive)
20,CC(=O)Nc1ccc(S(=O)(=O)n2ccc(-c3ccc4c(c3)CCC(C)(C)O4)n2)cc1,41.4% (inactive)

row,SMILES,growth
1,COc1ccc(S(=O)(=O)n2ccc(-c3ccc4c(c3)CCC(C)(C)O4)n2)cc1OC,69.6% (inactive)
2,Clc1cccc(-c2cc(-c3ccc4c(c3)OCCO4)[nH]n2)c1,12.1% [25 µM] (inactive)
3,O=C(c1ccccc1)C1OC1c1ccc([N+](=O)[O-])cc1 (stereo not given),84% (inactive)
4,CN1CCN(Cc2ccc(NC(=O)c3cncc(C#Cc4cnc(N)c5ccncc45)c3)cc2C(F)(F)F)CC1,8.86% (active)
5,COc1cc(NC(N)=NCCC(C)(C)Oc2ccc(C(F)(F)F)cc2)ncc1C#N,-79.3% (active)
6,CC(=O)Oc1csc(N(C(C)=O)c2cc(C(=O)O)cc(C(=O)O)c2)n1,102% (inactive)
7,Cc1ccc2nc(-c3cc4c([nH]c5ccccc54)c(-c4ccc(F)c(F)c4)n3)[nH]c2c1,83% (inactive)
8,O=C(/C=C/c1c[nH]c2ccccc12)c1ccc(O)c(CN2CCN(c3ccc(F)cc3)CC2)c1,106% (inactive)
9,Cc1cc(N/N=C/c2nc(-c3ccc(Br)cc3)oc2C)c2cc(Br)ccc2n1,-13.1% (active)
10,O=C(Nc1ccncc1)C(=O)c1cn(S(=O)(=O)c2ccc(Br)cc2)c2ccccc12,68.4% (inactive)
11,COc1cc2c(cc1OCCCN1CCN(CCCn3c4ccccc4c4ccccc43)CC1)N=C[C@@H]1CCCN1C2=O,-96.9% (active)
12,CCN1C(=O)N(CC)C2C1NN=c1s/c(=C\c3cccnc3)c(=O)n12 (stereo not given),7.97% (active)
13,COc1ccc(NC(=O)c2cc(OC)c(OC)c(OC)c2)cc1O,17.2% (inactive)
14,COc1cc(/C=C/C(=O)/C=C/c2cc(OC)c3c(c2)OCO3)cc2c1OCO2,105% (inactive)
15,CCCCCCCC/C=C/CCCCCCCC1=NC(C)(C)CN1C(C)(C)CO,-86.4% (active)
16,CCCCCCCCCCCCCCCCNC(=O)OC(C)C,2.2% (active)
17,COc1ccc(/C=C(\C#N)c2cc(OC)c3c(c2)OCO3)cc1,5.33% (active)
18,COc1ccc(Nc2ncccc2C(=O)NCc2cn(Cc3cccc(Oc4ccccc4)c3)nn2)cc1,22.3% (inactive)
19,COC(=O)C1CCCN1C(=O)[C@@H]1CCCN1C(=O)[C@H](Cc1c[nH]c2ccccc12)NC(=S)Nc1cc(C(F)(F)F)cc(C(F)(F)F)c1 (stereo not given in full),22.3% (inactive)
20,O=C1/C(=C/c2ccc(Cl)cc2)CN(Cc2cn(CCNc3ccnc4cc(Cl)ccc34)nn2)C/C1=C\c1ccc(Cl)cc1,-78.6% (active)
